KB-3-1 cytotox: KB-3-1 parental cell cytotoxicity. KB-3-1 viability, CellTiter-Glo ATP luminescence, 72 h. Potency, µM (titrated, usually from 46.1 µM), usual class: cytotoxic. actives 1.4% (n = 400,000); note: nearly all actives have a fitted effect of over 60% in size
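Using CellTiter-Glo luminescence, growth of non-resistant KB-3-1 adenocarcinoma cells is assessed 72 h after pin-tool compound addition at 37 °C. Normalized responses across the concentration series yield fitted curves.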
HepG2 tox: kills HepG2 cells in TGF-b inhibitor counter-screen; HepG2 CAGA-GFP viability, ATP luminescence, 18 h; Potency, µM (doses to about 46.1 µM), hits mostly cytotoxic; actives 0.76% (n = 410,000)
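CellTiter-Glo luminescence gave cytotoxicity after 18 hours at 37 degrees C. The cells were HepG2 CAGA-GFP in 1% FBS DMEM, stimulated with 500 pg/mL TGF-beta after compound addition. %Activity was normalised to no-cell wells (complete cell-killing) and DMSO (no toxicity), and curves were fitted and classified.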
KB-V1 MDR tox: KB-V1 MDR subline cytotoxicity | KB-V1 MDR cells viability, CellTiter-Glo, 72 h | Potency, µM (highest dose often 46.1 µM), usual class: cytotoxic | actives 3.4% (n = 400,000) | AID 1347076; note: nearly all actives have a fitted effect of over 60% in size
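Cytotoxicity toward P-gp-expressing KB-V1 cells was determined as loss of CellTiter-Glo luminescence after 72 h at 37 degrees C. Compounds were tested in quantitative HTS format across a concentration range, with curves fitted to normalized data.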
ATXN viability: viability counter-screen for ATXN expression inhibitors; S2 cells (HEK-293 line with an ATXN2-luciferase reporter) viability, CellTiter-Fluor protease fluorescence, 24 h; Potency, µM (highest dose often 56.7 µM), actives largely listed as cytotoxic; actives 0.49% (n = 400,000); note: nearly all actives have a fitted effect of over 40% in size
ATXN2 expr inh: reduces ATXN2 reporter expression in HEK-293 cells; HEK-293 ATXN2-luciferase reporter, luminescence, 24 h; Potency, µM (titrated, usually from 57 µM), hits mostly inhibitors; actives 0.72% (n = 360,000); note: nearly all actives have a fitted effect of over 55% in size
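qHTS (up to 57 uM final) was run with 24 h compound exposure of reporter cells at 37 °C. Each well was multiplexed: SteadyGlo luminescence measured ATXN2-luciferase expression after a fluorogenic Gly-Phe-AFC viability readout (25 uM final).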
TGFb SMAD3 inh: TGF-b pathway inhibition | HepG2 CAGA-GFP TGF-b/SMAD3 reporter, GFP fluorescence, 18 h; TGF-beta stimulated, 500 pg/mL final | Potency, µM (series often up to 46.1 µM), most hits filed as inhibitors | actives 1.2% (n = 410,000); note: nearly all actives have a fitted effect of over 65% in size
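Smad-responsive CAGA-GFP expression was quantified in HEPG2 cells exposed to compounds and 500 pg/mL final TGF-beta for 18 h at 37 degrees C; unstimulated wells defined full inhibition.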
Numbers stand for hits; 0 = inactive; ? = inconclusive; - = not tested or not shown. Shown are actives, neighbours in structure and some others; about 5.9% of the full set was active somewhere. Calls come from the whole dose curve; as a rule, active = well fitted curve in the direction sought with a large enough effect; inconclusive = small, poorly fitted or top-dose-only effect, or another doubt; inactive = no such curve, though single readings can be large; an effect the other way counts as inactive or inconclusive.

SMILES	KB-3-1 cytotox	HepG2 tox	KB-V1 MDR tox	ATXN viability	ATXN2 expr inh	TGFb SMAD3 inh
CC/C(=C/c1sc2ccc(C)cc2[n+]1CCCS(=O)(=O)[O-])SC	0	0	0	0	0	0
Cn1c(CNc2ccccn2)c(C#N)c2ccccc21	0	0	23.1µM	0	0	0
NC(=O)CSc1nc2c(c(=O)n1-c1ccccc1)C1(CCCCC1)Cc1ccccc1-2	?	0	?	?	0	0
O=C(c1ccc2c(c1)N(Cc1ccc(F)cc1)C(=O)c1ccccc1S2(=O)=O)N1CCN(Cc2ccccc2)CC1	0	0	?	0	0	3.5µM
COc1cc2c(cc1OC)CN(C(=O)c1ccc([N+](=O)[O-])o1)CC2	0	0	?	0	0	13µM
CC(=O)OCC(NC(=O)C1CCCN1C(=O)OC(C)(C)C)C1OC(n2ccc(=O)[nH]c2=O)C(OC(C)=O)C1OC(C)=O (stereo not given)	-	0	-	-	-	0
COc1ccccc1NS(=O)(=O)c1ccc(N/N=C(\C)C(C)C)c([N+](=O)[O-])c1	?	0	11.6µM	0	0	?
CCOC(=O)n1c(=O)n(Cc2ccc(OC)cc2)c2ccccc21	16µM	0	?	0	0	0
Cc1cccc(NC(=O)c2ccc(Cn3cc(C(F)(F)F)ccc3=O)cc2)c1	0	0	16.4µM	0	0	?
Cc1[nH]nc2c1C(c1ccco1)C(C#N)=C(N)O2 (stereo not given)	0	0	0	0	0	0
Cc1ccc(-c2noc(C3CCN(C(=O)Nc4ccc(C#N)cc4)CC3)n2)o1	?	0	2.6µM	0	0	0
CCCCNC(=O)c1nc(C2CCN(S(=O)(=O)c3cccc(C(F)(F)F)c3)CC2)oc1-c1ccccc1	0	0	0	?	0	?
CC(=O)Oc1cccc(N2C(=O)C3C4C=CC(C4=C(C)C)C3C2=O)c1 (stereo not given)	0	0	0	0	0	0
CC1=CC(C)(C)Nc2ccc(OC(=O)c3cccnc3)cc21	?	12.6µM	?	?	?	0
Cc1nc2ccccn2c1-c1csc(Nc2cccc(O)c2)n1	?	0	10µM	?	0	?
CCOc1ccc(NC(=O)Nc2c[nH]c(=O)[nH]c2=O)cc1	0	0	0	0	0	0
CC(C)(C)C(=O)Nc1ccc2nc(SCC(=O)N3CCc4ccccc43)sc2c1	?	0	0	0	0	0
Cc1ccsc1C1Cc2c(C(=O)NCc3cccnc3)c(=O)cc(C)n2-c2ccccc2S1 (stereo not given)	-	-	-	0	-	-
CCCCC(=O)N(C)c1c(CC)nc2c(OCc3ccccc3C)cccn12	0	0	?	0	0	0
Nc1c(C(=O)c2ccccc2)sc2c1c(=O)[nH]c(=O)n2-c1ccccc1	0	0	14.6µM	0	0	?
Cc1ccc(CN2CCc3nnc(C(NS(C)(=O)=O)C(C)C)n3CC2)cc1C (stereo not given)	-	-	-	0	-	-
COc1ccccc1NS(=O)(=O)c1ccc(OC)c([N+](=O)[O-])c1	0	0	0	0	0	0
Cc1ccc(-c2[nH]c(-c3ccc(C(=O)O)cc3)nc2-c2ccccc2)cc1	0	0	0	0	0	0
COC(=O)c1ccc(C(=O)NC2CCSc3ccccc32)cc1 (stereo not given)	0	0	0	0	0	0
CCCCn1c(NS(=O)(=O)c2ccccc2)c(S(=O)(=O)c2ccc(C)cc2)c2nc3ccccc3nc21	12µM	0	?	0	?	?
SMILES	KB-3-1 cytotox	HepG2 tox	KB-V1 MDR tox	ATXN viability	ATXN2 expr inh	TGFb SMAD3 inh
Cc1cc(C(F)F)n2nc(C(=O)Nc3ccc(C(C)C)cc3)nc2n1	0	0	0	0	0	0
Cn1nnnc1SCC1=C(C(=O)O)N2C(=O)[C@@H](NC(=O)[C@H](OC=O)c3ccccc3)[C@H]2SC1	-	-	-	0	-	-
CCCCCCCCC[n+]1cccc2c3ccccc3ccc21	?	16µM	?	0	2.2µM	1.8µM
Cc1cccc(N2CCN(C(=O)C3CCN(S(=O)(=O)Cc4ccccc4)CC3)CC2)c1C	0	18µM	0	0	0	?
COc1ccc(C(=O)Nc2ccc(-c3cc4ccccc4oc3=O)c(C)c2)cc1Br	0	0	?	0	0	0
COc1cccc(/C=N/Nc2cc(N3CCOCC3)ncn2)c1O	10.3µM	0	0	0	?	?
CCS(=O)(=O)NCc1c(C)ncc2c1CCN(C(=O)c1csc(-c3cccs3)n1)C2	-	-	-	0	-	-
COc1ccc(-n2nc(CCC(=O)N(C)O)cc2-c2ccc(Cl)cc2)cc1	-	-	-	0	?	-
COc1cc(OC)c(NC2=CC(=O)C(=O)c3ccccc32)cc1Cl	4.6µM	0	4.1µM	18µM	-	?
Cc1[nH]c2ccccc2c1/C=C/c1c(C)[nH]c2ccccc12	?	0	0	-	-	6.31µM
COc1c(C)cc(C(=O)C2CCCN(C(=O)C3=C(C)OCCO3)C2)cc1C (stereo not given)	0	0	21µM	0	-	0
COc1ccc(OC)c(C2=NOC(C(=O)NCc3ccco3)C2)c1 (stereo not given)	?	0	16.4µM	0	0	0
O=c1[nH]c2ccccc2n1CCC1CCCCC1	0	0	18.4µM	0	0	0
O=c1c2ccccc2sc2c(CO)ccc(NCCN3CCCCC3)c12	?	0	16.4µM	?	18.9µM	?
COC(=O)N/N=C/c1cn(Cc2c(Cl)cccc2Cl)c2ccccc12	0	0	16µM	0	0	?
COc1cc(/C=C(\C#N)c2nc3ccccc3[nH]2)ccc1Oc1ccc([N+](=O)[O-])cn1	0	0	0	?	0	?
CC(=O)Nc1ccc(NC(=O)c2cc(CN3CCCC3)on2)cc1	0	0	0	0	0	?
CC(=O)CSc1nc(-c2ccccc2)[nH]c1S(=O)(=O)c1ccc(C)cc1	0	0	0	?	0	0

Bioassay records from PubChem BioAssay.
